Results published in PubChem BioAssay (NCI).
Where “and” joins values, the source holds several entries; their conditions need not be identical. Equal entries are not always repeated. This is part of a sample that, as a whole, favours compounds with a hit. Of some 83,000 tested, about 20% had one in any assay.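 Cells were grown in 96-well plates and exposed to the test compound at a single concentration for 48 hours; results are reported as percent growth, with values below 10 considered active.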

How the values were obtained:
Assay in all cases: NCI-60 one-dose screen, 48 h (100 = growth as untreated, 0 = no growth, -100 = all killed)
Conditions in all cases: 10 µM unless noted
[1] = system: SK-MEL-2 melanoma
[2] = system: EKVX NSCLC
[3] = system: SN12C renal
[4] = system: UO-31 renal
[5] = system: TK-10 renal
[6] = system: ACHN renal
[7] = system: CAKI-1 renal
[8] = system: A498 renal
[9] = system: CCRF-CEM leukemia
[10] = system: MOLT-4 leukemia
[11] = system: SR leukemia
[12] = system: RPMI-8226 leukemia
[13] = system: OVCAR-8 ovarian
[14] = system: OVCAR-5 ovarian
[15] = system: OVCAR-4 ovarian
[16] = system: SK-OV-3 ovarian
[17] = system: IGROV1 ovarian
[18] = system: OVCAR-3 ovarian
[19] = system: HS 578T breast
[20] = system: NCI/ADR-RES ovarian

Measured: growth

CN(C=O)c1ccccc1
inactive: [1] 103% | [2] 86.6% | [3] 93.3% | [4] 65.5% | [5] 121% | [6] 92% | [7] 88.2% | [8] 98% | [9] 95.7% | [10] 97.5% | [11] 101% | [12] 91% | [13] 96.6% | [14] 100% | [15] 85.3% | [16] 86.7% | [17] 102% | [18] 110% | [19] 100% | [20] 97.4%

O=C(c1ccncc1)c1c(Cc2ccccc2)ccc2ccccc12
inactive: [1] 69.7% | [2] 66.5% | [3] 90.6% | [4] 64.5% | [5] 107% | [6] 93.8% | [7] 73.8% | [8] 104% | [9] 103% | [10] 94.6% | [11] 107% | [12] 85.1% | [13] 82.5% | [14] 87.5% | [15] 82.7% | [16] 120% | [17] 18% | [18] 98% | [19] 95.3% | [20] 88.2%

CC(=O)Nc1cscc1NC(C)=O
inactive: [1] 139% | [2] 73.2% | [3] 89.1% | [4] 93.3% | [5] 97.8% | [6] 96.3% | [7] 73.1% | [8] 92.9% | [9] 89.2% | [10] 111% | [11] 90.1% | [12] 95.8% | [13] 107% | [14] 91.9% | [15] 100% | [16] 103% | [17] 99.2% | [18] 102% | [19] 103% | [20] 98.9%

CC1(C)OC(=O)C(=Cc2ccc(C#N)cc2)C(=O)O1
inactive: [1] 93.7% | [2] 102% | [3] 104% and 112% | [4] 94.3% and 87.1% | [5] 98.3% and 101% | [6] 108% and 98.1% | [7] 102% and 99.3% | [8] 104% and 94.8% | [9] 102% and 97.1% | [10] 103% and 80.1% | [11] 93.5% and 89% | [12] 101% and 103% | [13] 94.5% and 97.8% | [14] 107% and 113% | [15] 115% and 98.3% | [16] 104% and 106% | [17] 107% and 105% | [18] 111% and 105% | [19] 99.3% and 104% | [20] 106% and 110%

CC(C)(C)OC(=O)CC1(O)CCCCC1
inactive: [1] 107% | [2] 102% | [3] 100% | [4] 101% | [5] 99.6% | [6] 105% | [7] 100% | [8] 84.6% | [9] 106% | [10] 108% | [11] 105% | [12] 107% | [13] 108% | [14] 115% | [15] 97.9% | [16] 105% | [17] 114% | [18] 108% | [19] 102% | [20] 107%

Cn1c(N)c(N=O)c(=O)n(C)c1=O
inactive: [1] 108% and 102% | [2] 97.4% and 95.9% | [3] 109% and 93.8% | [4] 82% and 92.5% | [5] 120% and 92.8% | [6] 109% | [7] 102% | [8] 99% and 78% | [9] 106% and 116% | [10] 93.9% and 117% | [11] 92.4% and 91.7% | [12] 104% and 116% | [13] 96.8% and 104% | [14] 111% and 104% | [15] 111% and 103% | [16] 111% and 118% | [17] 105% | [18] 109% and 90.7% | [19] 112% and 94.4% | [20] 97.6%

CC(=O)c1cc2ccccc2o1
inactive: [1] 97.9% | [2] 106% | [3] 101% | [4] 99.6% | [5] 93.6% | [6] 101% | [7] 99.6% | [8] 104% | [9] 106% | [10] 99.7% | [11] 98.3% | [12] 98.6% | [13] 115% | [14] 87.7% | [15] 114% | [16] 96.8% | [17] 110% | [18] 114% | [19] 108% | [20] 102%

O=C(O)C(Cc1ccc(OS(=O)(=O)Cc2ccccc2)cc1)NS(=O)(=O)Cc1ccccc1 (centres undefined)
inactive: [1] 110% and 108% | [2] 102% and 115% | [3] 110% and 104% | [4] 95.8% and 86.1% | [5] 101% and 110% | [6] 105% and 101% | [7] 90.9% and 98.6% | [8] 114% and 130% | [9] 115% and 112% | [10] 121% and 102% | [11] 100% and 85.8% | [12] 110% and 102% | [13] 105% | [14] 123% and 112% | [15] 99.8% and 109% | [16] 112% and 120% | [17] 106% and 121% | [18] 111% and 109% | [19] 106% | [20] 105% and 112%

O=C1C2=C(Nc3cc(Cl)ccc3N2)OC1c1c[nH]c2ccc(COc3ccccc3)cc12 (centres undefined)
inactive: [1] 86.7% | [2] 55% | [3] 71.3% | [4] 51.2% | [5] 71.6% | [6] 60% | [7] 52.1% | [8] 102% | [9] 64.1% | [10] 77.3% | [11] 85.4% | [13] 46.9% | [14] 88.2% | [15] 31.8% | [16] 26.7% | [17] 65.3% | [18] 55.1% | [19] 29.6%

COc1cc2c(cc1O)C(=O)CCCC2
inactive: [1] 98% | [2] 81.6% | [3] 111% | [4] 90.4% | [5] 110% | [6] 96.9% | [8] 116% | [9] 97.7% | [10] 83.9% | [11] 102% | [12] 104% | [13] 117% | [14] 92.8% | [15] 93.6% | [16] 108% | [17] 64.7% | [18] 101% | [19] 110% | [20] 94.5%

CCC(C)(O)CCC(C)(O)CC (centres undefined)
inactive: [1] 116% | [2] 99.4% | [3] 108% | [4] 91% | [5] 103% | [6] 111% | [7] 101% | [8] 114% | [9] 101% | [10] 102% | [11] 97.4% | [13] 102% | [14] 114% | [15] 111% | [16] 99% | [17] 103% | [18] 107% | [19] 108% | [20] 99.2%

OC(CC(c1ccccc1)c1cccc2ccccc12)(c1ccccc1)c1ccccc1 (centres undefined)
inactive: [1] 77.9% and 74.5% | [2] 79.8% and 54.9% | [3] 91.3% and 84.9% | [4] 70.2% and 57.4% | [5] 75.9% and 82.7% | [6] 83.9% and 93% | [7] 64.6% and 57% | [8] 73.4% and 89.7% | [9] 38.5% and 83.4% | [10] 77.3% and 52.7% | [11] 94.9% and 63.1% | [13] 72.8% and 87.1% | [14] 92.1% and 89.9% | [15] 81.3% and 75.7% | [16] 85.4% and 93.1% | [17] 88.6% and 84.8% | [18] 94.1% and 90.6% | [19] 84.4% and 86.6% | [20] 76.2% and 70.3%

COc1ccc2oc3cc(NCCN(C)C)ccc3c(=O)c2c1
inactive: [1] 108% and 107% | [2] 85.9% | [3] 81.7% and 64.2% | [4] 82.9% and 67.4% | [5] 106% and 98.9% | [6] 74.5% and 58.9% | [8] 121% and 85.7% | [9] 70.3% | [10] 80.3% and 50.9% | [11] 38.9% | [12] 103% and 73.2% | [13] 88% and 63.4% | [14] 88.2% and 87.1% | [15] 106% and 91.7% | [16] 92.5% and 55% | [17] 90.3% and 88.4% | [18] 121% and 107% | [19] 105% and 83.9% | [20] 90.5% and 69.6%
